# PREPL inh = human PREPL enzyme inhibition; Q4J6C6; recombinant PREPL, fluorescence polarization activity-based probe; inhibition, % at 5.96 µM; hit rate 0.68% among 320,000; AID 2751
# UBC13 inh = inhibitors of human UBC13 polyubiquitin chain formation | P61088 | TR-FRET | inhibition, % at 20 µM | hit rate 0.47% among 330,000 | AID 485273; in the data active = inhibition above about 45%, passing the limit was not always enough; inconclusive = no clear call, values can overlap the other calls
# Target sequence (P61088 whole entry, looked up): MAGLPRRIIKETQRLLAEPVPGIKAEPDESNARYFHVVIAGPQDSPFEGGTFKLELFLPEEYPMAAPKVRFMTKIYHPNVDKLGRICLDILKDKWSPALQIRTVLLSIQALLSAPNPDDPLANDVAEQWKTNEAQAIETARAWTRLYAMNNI
# MEKK2mut PB1 HTS = signal of MEK5 binding to mutant human MEKK2 PB1 domain; percent response, % at 10 µM; bead flow cytometry, Alexa488-MEK5 binding to MEKK2 mutant; hit rate 0.35% among 290,000; in the data active = percent response above about 24%, passing the limit was not always enough
# ATG4B inhibitor = ATG4B (human) cysteine protease inhibition; ATG4B cleavage of LC3-PLA2, NBD-HPC fluorescence, 1 h; inhibition, % at 8.33 µM; hit rate 0.51% among 340,000; in the data active = inhibition above about 40%
# MEKK2wt PB1 HTS = raises or lowers MEK5 binding to wildtype human MEKK2 PB1 domain; binding response (% of control), % at 10 µM; bead flow cytometry, Alexa488-MEK5 binding to MEKK2 WT; actives lie on both sides; Q9Y2U5; hit rate 1.1% among 290,000; in the data active = binding response below about 67% or above about 130%; inconclusive = no clear call, values can overlap the other calls; inactive = in between
# MEKK3 PB1 HTS = modulators (inhibitors or enhancers) of MEK5 binding to human MEKK3 PB1 domain; Q99759; bead-based flow cytometry, Alexa488-MEK5 binding to MEKK3; actives lie on both sides; 0 = blocked by unlabeled MEK5, 100 = vehicle; binding response (% of control), % at 10 µM; hit rate 1.4% among 290,000; AID 1529;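 active = binding response more than 3 SD above or below the average of its plate-row segment, actives on both sides; inconclusive = wells at one plate position flagged as instrument error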;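 also: Alexa488 bead fluorescence after subtracting the streptavidin-only scavenger bead signal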
# MEKK2wt confirm = raises or lowers MEK5 binding to wildtype human MEKK2, retest; binding response (% of control), % at 10 µM; hit rate 2.4% among 5,900; bead flow cytometry, Alexa488-MEK5 binding to MEKK2 WT; actives lie on both sides; shares compounds with MEKK3 PB1 HTS; in the data active = binding response below about 16% or above about 210%; inactive = in between
# MEKK2mut-MEK5 = signal of MEK5 binding to mutant human MEKK2, retest; percent response, % at 10 µM; AID 1893; shares compounds with MEKK3 PB1 HTS; bead flow cytometry, Alexa488-MEK5 binding to MEKK2 mutant; hit rate 2% among 5,900; in the data active = percent response mostly above about 71%, no sharp cut-off; inactive = mostly below about 38%;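 also: higher means compound restores mutant binding toward wildtype level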
# MEKK3 confirm = confirmation of inhibitors of MEK5 binding to human MEKK3; hit rate 1.8% among 5,900; shares compounds with MEKK3 PB1 HTS; binding response (% of control), % at 10 µM; AID 1894; bead flow cytometry, Alexa488-MEK5 binding to MEKK3; hits give low values;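 active = binding response below 72% of control, or above a set upper limit, though filed actives all read lower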;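 also: lower values mean stronger disruption of MEK5 binding to MEKK3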
# PREPL inh cf = human PREPL inhibition, confirmation; recombinant PREPL, fluorescence polarization activity probe; shares compounds with PREPL inh; inhibition, % at 5.96 µM; hit rate 67% among 2,000
# Casp3 counter = caspase-3 inhibition (UBC13 counter-screen) | Recombinant caspase-3, Caspase-Glo 3/7 luminescence, 60 min | hit rate 4% among 1,400 | AID 488856 | inhibition, % at 20 µM | shares compounds with UBC13 inh;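 active = mean inhibition across replicates above about 26%, limit read from the data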
# Target sequence (P42574 whole entry, looked up): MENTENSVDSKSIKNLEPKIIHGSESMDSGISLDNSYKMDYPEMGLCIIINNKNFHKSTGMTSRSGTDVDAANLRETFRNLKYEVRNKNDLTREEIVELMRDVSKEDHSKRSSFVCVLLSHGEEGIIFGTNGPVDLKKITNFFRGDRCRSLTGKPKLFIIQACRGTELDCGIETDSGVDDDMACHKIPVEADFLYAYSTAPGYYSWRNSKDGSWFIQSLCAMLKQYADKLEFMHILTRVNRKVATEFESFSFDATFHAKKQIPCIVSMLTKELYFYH
# UBC13 confirm = confirmation of human UBC13 polyubiquitin inhibitors | shares compounds with UBC13 inh | UBC13 polyubiquitination, TR-FRET, biochemical | inhibition, % at 10 µM | hit rate 68% among 1,400; in the data active = inhibition above about 45%; inconclusive = no clear call, values can overlap the other calls
# A number is an active result; . = inactive; ? = inconclusive; / = no result shown; ! = not confirmed by another sample; [ ] = another dose, or the depositor's remark. An excerpt weighted towards active compounds, which were near 3.1% of everything screened. Rule as the data show it, unless noted: active = inhibition above about 43%; inactive = the rest.
SMILES,PREPL inh,UBC13 inh,MEKK2mut PB1 HTS,ATG4B inhibitor,MEKK2wt PB1 HTS,MEKK3 PB1 HTS,MEKK2wt confirm,MEKK2mut-MEK5,MEKK3 confirm,Casp3 counter,UBC13 confirm,others
Cc1ccc(N(CC(=O)NCc2ccc3c(c2)OCO3)C(=O)CCC(=O)Nc2ccccn2)cc1,.,.,.,.,.,.,/,/,/,/,/,
Cc1ccc(NC(=S)Nc2cccc3cnccc23)c(C)c1,.,.,.,.,.,.,/,/,/,/,/,
CC(=O)Nc1ccc(NC(=O)C2CCCCN2S(=O)(=O)c2ccc(C(C)(C)C)cc2)cc1 (stereo not given),.,.,.,.,.,.,/,/,/,/,/,
O=C(NCc1cccnc1)Nc1ccc(Cl)cc1Cl,.,.,.,.,.,.,/,/,/,/,/,
CCOC(=O)c1c(-c2ccccc2)oc2ccc(OCC(O)CNCCN(C)C)cc12 (stereo not given),.,52.9,31.0,.,165.0,.,.,.,.,.,55.5,
COc1ccc(CN2CC(=O)N(c3ccccc3OC)C2=S)cc1OC,.,.,.,.,.,.,/,/,/,/,/,
Cc1c(C)n(CCN(C)C)c2ccc(C(=O)OCCN(C)C)cc12,.,/,.,.,.,.,/,/,/,/,/,
NC(=NCCCCCCN=C(N)/N=C(\N)Nc1ccc(Cl)cc1)/N=C(\N)Nc1ccc(Cl)cc1,.,111,96,.,345,.,268,121,.,.,118,
O=C1c2cc(Cl)ccc2OC2(CCNCC2)C12CC(c1ccc(Cl)cc1)=NO2 (stereo not given),.,48.4,.,.,162.0,.,.,.,.,.,.,
CCCCCCCCCCOC(=O)Cn1c(COc2ccc(Cl)cc2)[n+](C)c2ccccc21,.,99.8,101.0,.,349.0,.,.,.,.,.,89.3,
OC(CNCC1CCCO1)Cn1c2ccc(Cl)cc2c2cc(Cl)ccc21 (stereo not given),.,49.2,.,.,187.0,.,.,.,.,.,88.7,
COc1ccc(CCN2CCC(Nc3nc4ccccc4n3Cc3ccc(F)cc3)CC2)cc1,.,48.1,38.0,.,150.0,.,.,.,.,.,.,
COc1cc(-c2nc(C(=O)NC3CCN(Cc4ccccc4)CC3)cc3c2[nH]c2ccccc23)cc(OC)c1OC,.,55.8,.,.,147.0,.,.,.,.,.,48.9,
CCCCCCCCCCCCCCCC(O)C(N)CO (stereo not given),.,111.1,38.0,.,220.0,.,.,.,.,.,101.0,
CCC[C@H](CN[C@@H](CNC)[C@H](C)CC)NCCc1cc(C(F)(F)F)cc(C(F)(F)F)c1,.,86,.,.,158,.,.,.,.,.,73,
CCCC[C@@H](CNC)NC[C@H](NCCCCC1CCCCC1)C(C)C,.,66.2,30.0,.,.,.,.,.,.,.,45.3,
CN(C)CCNc1ncnc2c1sc1nc(-c3ccccc3)c3c(c12)CCCC3,.,62,61,.,201,.,209,.,.,.,103,
Cc1c(CCOC(=O)C2C3CC4CC(C3)CC2C4)sc[n+]1CC(=O)c1ccc(Br)cc1 (stereo not given),.,47,.,.,157,.,.,.,.,.,75,
